Screens deposited in PubChem BioAssay by Paczesny and Yang Labs, IUPUI and University of Michigan.
ST2 inh = IL1RL1 inhibition; inhibition, % for hits at 17 µM; AlphaLISA ST2-Fc/biotin-IL-33 interaction, 1 h; 78,000 compounds, 2.3% hits; in the data active means inhibition above about 30%
Target sequence (Q01638 whole entry, looked up): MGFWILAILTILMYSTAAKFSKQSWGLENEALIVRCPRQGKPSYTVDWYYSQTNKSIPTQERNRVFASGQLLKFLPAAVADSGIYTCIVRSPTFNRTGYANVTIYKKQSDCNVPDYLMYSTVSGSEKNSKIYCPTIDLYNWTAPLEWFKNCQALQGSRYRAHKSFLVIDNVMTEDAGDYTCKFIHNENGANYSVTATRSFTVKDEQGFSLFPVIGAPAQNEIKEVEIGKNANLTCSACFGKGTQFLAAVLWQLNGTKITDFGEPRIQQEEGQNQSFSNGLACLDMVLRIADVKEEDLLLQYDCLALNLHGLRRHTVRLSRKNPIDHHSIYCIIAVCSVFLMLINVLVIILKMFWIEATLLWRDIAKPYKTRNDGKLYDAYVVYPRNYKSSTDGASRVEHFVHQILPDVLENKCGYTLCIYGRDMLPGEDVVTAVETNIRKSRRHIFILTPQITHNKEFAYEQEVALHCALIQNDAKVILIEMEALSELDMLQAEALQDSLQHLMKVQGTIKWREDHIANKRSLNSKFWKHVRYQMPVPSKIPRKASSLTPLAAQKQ
An asterisk follows results filed as active; i = inactive. Shown is part of a subset that was picked to be rich in hits.

SMILES	ST2 inh
CCCCOC(=O)C1=C(C)Nc2nnnn2C1c1c(F)cccc1Cl (centres undefined)	i
COc1ccc([N+](=O)[O-])cc1NC(=O)c1cc2cc3ccc(C)cc3nc2s1	46.0%*
CCCCNC(=O)Cn1cnc2c1c(=O)n(C)c(=O)n2C	i
CC(C)CN1C(=O)c2ccc(S(=O)(=O)c3ccc4c(c3)C(=O)N(CC(C)C)C4=O)cc2C1=O	i
COc1ccccc1C1C=C(Nc2ccc(C)cc2)C(=O)N1c1ccc(C)cc1 (centres undefined)	i
COc1ccc2cc3cc(C(=O)Nc4ccc(OC)c(Cl)c4)sc3nc2c1	38.0%*
Cc1ccccc1C(=O)N1CCN(c2ccc([N+](=O)[O-])c(N3CCOCC3)c2)CC1	i
N#Cc1cc([N+](=O)[O-])cnc1NCCO	i
O=C(CN1C(=O)CSc2ccc(S(=O)(=O)N3CCCCC3)cc21)NCCN1CCCC1	i
Cc1ccc(C(=O)Nc2ccccc2C)cc1	i
O=C(CC[C@@H]1CNC(=O)[C@@H]2C[C@H](NC(=S)Nc3ccccc3)CN12)NC1CC1	i
COc1ccc(F)c(C(=O)N(C/C=C/c2ccccc2)CCO)c1F	i
Cc1cc(C(=O)NCCc2ccc(S(N)(=O)=O)cc2)ccc1[N+](=O)[O-]	i
CCOCC(=O)Nc1c(C(=O)Nc2cccc(F)c2)oc2ccccc12	i
O=C(Nc1ccccc1C(=O)O)c1ccccc1	33.0%*
N#CSC(C#N)Cc1cccc(Cl)c1 (centres undefined)	34.0%*
Cc1ccc(C2C(C#N)=C(N)Oc3c2sc2ccccc32)o1 (centres undefined)	39.0%*
CN(C)CCNC(=O)C[C@@H]1CCNC[C@@H]1Cc1cc(CC2CCCCC2)on1	i
CCCC1(O)CC(C(=O)OC)=NN1C(=O)c1ccccc1 (centres undefined)	i
CCCC(O)=C1C(=O)CC(C)(C)CC1=Nc1nc2ccccc2[nH]1	i
O=C(O)c1cccc(N=Cc2cccc([N+](=O)[O-])c2O)c1	i
CC1=CC(=O)C(C(C)C)=C/C1=N\Oc1c([N+](=O)[O-])cc(Cl)cc1[N+](=O)[O-]	62.0%*
CC(C)(C)NCc1ccc([N+](=O)[O-])cc1	i
CCOc1ccc(N2C(=O)C3CC(C)=C(C)CC3C2=O)cc1 (centres undefined)	i
NC(N)=NS(=O)(=O)c1ccc(N=Cc2ccc3c(c2)OCO3)cc1	i
SMILES	ST2 inh
COC(=O)c1ccccc1NS(=O)(=O)c1ccc2c(c1)CCC(=O)N2	i
CCOc1ccc(C2=C(CN(C)C)C(c3ccc(F)cc3)c3ccccc3O2)cc1 (centres undefined)	40.0%*
COc1ccc(/C=c2\sc3nc(-c4ccc(OC(C)C)cc4)nn3c2=O)c(OC)c1	i
COCc1[nH]nc2c1C(c1ccc(OC)c(OC)c1OC)C(C#N)=C(N)O2 (centres undefined)	i
CCCn1cc(C(=O)N[C@H]2COC[C@@H]2OCC)c(C)n1	i
CCOc1ccc(NC(N)=Nc2nc(C)c(C)c(=O)[nH]2)cc1	i
O=C(Nc1nc(-c2cccs2)cs1)c1ccc(Br)cc1	i
COc1cc(OC)c(C2C(C#N)=C(N)Oc3n[nH]c(-c4ccc(C)cc4)c32)cc1OC (centres undefined)	i
CN(C)CCN(Cc1ccccc1)Cc1c(F)cccc1Cl	i
Cn1ccnc1SCCNC(=O)c1cn(CC2CCCCC2)nn1	i
Cc1csc(=Nc2ccccc2)n1-c1ccccc1	32.0%*
Cc1ccc(/C=C2\NC(=O)N(Cc3ccc(Cl)cc3)C2=O)cc1[N+](=O)[O-]	i
CC(=O)Nc1nc(C)c(-c2csc(Nc3ccc(Br)cc3)n2)s1	i
N#CSC(C#N)Cc1ccccc1 (centres undefined)	33.0%*
O=C1C2=C(Nc3[nH]n(-c4ccccc4)c(=O)c3C2c2ccc([N+](=O)[O-])cc2)c2ccccc21 (centres undefined)	47.0%*
O=C(Cn1c2ccccc2c(=O)c2ccccc21)Nc1ccccc1Br	i
COc1ccc(-c2ncnn2-c2cccc(C(F)(F)F)c2)cc1OC	i
CCOC(=O)c1cccnc1-c1cc(OC)ccc1F	i
CC(C)Oc1ccc(C(=O)Nc2cccc(-c3nc4ncccc4o3)c2)cc1	i
Nc1ccc(N2C(=O)c3ccccc3C2=O)c(Cl)c1	i
O=C(NC1CCCC1)c1noc2c1CCc1ccccc1-2	i
Cc1ccccc1NCCNc1ccccc1C	34.0%*
CCn1c(C(C)NC(=O)C(C)(C)C)nc2ccccc21 (centres undefined)	i
O=C(NC(Cc1c[nH]c2ccccc12)C(=O)O)c1ccccc1 (centres undefined)	i
Cc1ccc(NC(=O)c2cc3ccccc3o2)c([N+](=O)[O-])c1	i
SMILES	ST2 inh
COc1ccc(N=Cc2cc(Br)cc(Br)c2O)c(OC)c1	i
CCN(C(=O)c1cc(-c2cnc(N)nc2)nc2c(C)cccc12)C1CCCCC1	i
Cc1c(C(=O)NC2CCCCC2)oc2ccc(S(=O)(=O)N(C)C3CCCCC3)cc12	i
CN(Cc1cnccn1)C(=O)CC1C(=O)NCCN1Cc1ccc(F)cc1Cl (centres undefined)	i
CC(C)C(=O)Nc1ccc2oc3ccc(NC(=O)C(C)C)cc3c(=O)c2c1	i
Cc1ccc([N+](=O)[O-])cc1S(=O)(=O)Nc1cccc(C(=O)O)c1	i
O=C(C1CCCC1)N1CCN=C1SCc1ccccc1F	i
CC(C)Cc1ccc(C2CC(=O)Nc3[nH]ncc32)cc1 (centres undefined)	i
CCOc1ccccc1NC(=O)c1ccccc1C	i
CCSc1nnc2c(n1)OC(c1ccc(OC)cc1)N(C(C)=O)c1ccccc1-2 (centres undefined)	i
COc1ccc(C(=O)Nc2cccc(NC(=O)c3ccccc3Cl)c2)cc1Br	59.0%*
Cc1ccc(CSC2=NCCN2C(=O)c2ccc(S(=O)(=O)N3CCOCC3)cc2)cc1	i
CC(=O)Nc1ccc(Nc2nc(C)cc(Nc3ccc(C)cc3)n2)cc1	i
CCOc1ccc(C=C2C(=O)OC3(CCCCC3)OC2=O)cc1OC	i
O=S(=O)(Cc1ccccc1)c1ccc(Cl)cc1	i
N#Cc1c(NC(=O)c2ccc(Cl)c(Cl)c2)sc2c1CCC2	i
CN(CCC#N)C(=O)COc1ccc2c(c1)C(=O)CC(C)(C)O2	i
Clc1ccc(-c2ncnn2-c2ccccc2Cl)cc1	i
O=C(O)CCC(=O)N1CC[C@H](c2nc3ccccc3s2)C1	i
O=C(Cn1cnc2c(cnn2-c2ccc(Cl)cc2)c1=O)N1CCCc2ccccc21	i
Cc1ccc2c3c(c(N)c(=O)[nH]c13)-c1ccccc1C2=O	51.0%*
O=C(NC[C@H]1O[C@@H](CO)[C@@H](O)[C@H]1N1CCN(c2ccc(F)cc2)CC1)c1ccc(F)c(Cl)c1	34.0%*
O=C(O)c1c[nH]c2ccc(S(=O)(=O)N3CCCc4ccccc43)cc2c1=O	i
Cc1ccccc1CSC1=NCCN1C(=O)c1ccc(Br)o1	i
O=C(O)c1ccc(S(=O)(=O)c2ccc3c(c2)C(=O)N(c2nccs2)C3=O)cc1	i
O=C(NCCCN1CCN(c2ccc(F)cc2)CC1)c1ccc2nc3ccccc3c(=O)n2c1	i
Cc1[nH]c2ccc(CNC(=O)c3ccc4c(c3)N(C)C(=O)CO4)cc2c1C	i
O=C1N=c2ccc(Br)cc2=C1c1sc(=O)[nH]c1O	i
